Laboratory results from the supplement of paper PMC8728848.
This excerpt belongs to a sample that is enriched for the strongest signals.

Tests used:
Assay in all cases: glycan array binding signal (z-score within array); higher = stronger binding
Conditions in all cases: glycan notation: IUPAC condensed, linker removed
[1] = target: Fuc(a1-2)Gal(b1-4)GlcNAc(b1-3)[Fuc(a1-2)Gal(b1-4)GlcNAc(b1-6)]GalNAc
Method in brief: (§1)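 Columns mapping to the same glycan were averaged after glycan names were converted to IUPAC-condensed notation. The data come from 3228 arrays in the Consortium for Functional Glycomics database, limited to those with an available protein sequence. Binding is reported as a within-array Z-score averaged across arrays of one protein sequence and across linkers.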

[2] = target: Fuc(a1-2)Gal6S(b1-3)GlcNAc
Method in brief: as §1

[3] = target: Fuc(a1-2)[GalNAc(a1-3)]Gal(b1-3)GlcNAc(b1-2)Man(a1-3)[Fuc(a1-2)[GalNAc(a1-3)]Gal(b1-3)GlcNAc(b1-2)Man(a1-6)]Man(b1-4)GlcNAc(b1-4)[Fuc(a1-6)]GlcNAc
Method in brief: as §1

[4] = target: Fuc(a1-2)[GalNAc(a1-3)]Gal(b1-4)GlcNAc
Method in brief: as §1

[5] = target: Fuc(a1-3)GlcNAc
Method in brief: as §1

[6] = target: Fuc(a1-3)[Gal(b1-4)]GlcNAc(b1-3)Gal(b1-4)[Fuc(a1-3)]GlcNAc
Method in brief: as §1

[7] = target: Fuc(a1-3)[Gal(b1-4)]GlcNAc6S
Method in brief: as §1

[8] = target: Gal(a1-3)[Gal(a1-4)]Gal(b1-4)GlcNAc
Method in brief: as §1

[9] = target: Gal(b1-3)Gal
Method in brief: as §1

[10] = target: Gal(b1-3)GlcNAc
Method in brief: as §1

[11] = target: Gal(b1-3)GlcNAc(b1-2)Man(a1-3)[Gal(b1-3)GlcNAc(b1-2)Man(a1-6)]Man(b1-4)GlcNAc(b1-4)[Fuc(a1-6)]GlcNAc
Method in brief: as §1

[12] = target: Gal(b1-3)GlcNAc(b1-3)Gal(b1-4)Glc
Method in brief: as §1

[13] = target: Gal(b1-3)GlcNAc(b1-6)GalNAc
Method in brief: as §1

[14] = target: Gal(b1-3)GlcNAc(b1-6)[Gal(b1-3)]GalNAc
Method in brief: as §1

[15] = target: Gal(b1-3)[GlcNAc(b1-6)]GalNAc
Method in brief: as §1

[16] = target: Gal(b1-4)GlcNAc(b1-2)Man(a1-3)[Gal(b1-4)GlcNAc(b1-2)Man(a1-6)][GlcNAc(b1-4)]Man(b1-4)GlcNAc(b1-4)[Fuc(a1-6)]GlcNAc
Method in brief: as §1

[17] = target: Gal(b1-4)GlcNAc(b1-2)[Gal(b1-4)GlcNAc(b1-4)]Man(a1-3)[Gal(b1-4)GlcNAc(b1-2)Man(a1-6)]Man(b1-4)GlcNAc(b1-4)GlcNAc
Method in brief: as §1

[18] = target: Gal(b1-4)GlcNAc(b1-3)Gal(b1-4)GlcNAc(b1-2)Man(a1-3)[Gal(b1-4)GlcNAc(b1-3)Gal(b1-4)GlcNAc(b1-2)Man(a1-6)]Man(b1-4)GlcNAc(b1-4)GlcNAc
Method in brief: as §1

[19] = target: Gal(b1-4)GlcNAc(b1-3)Gal(b1-4)GlcNAc(b1-3)Gal(b1-4)GlcNAc(b1-2)Man(a1-3)[Gal(b1-4)GlcNAc(b1-3)Gal(b1-4)GlcNAc(b1-3)Gal(b1-4)GlcNAc(b1-2)Man(a1-6)]Man(b1-4)GlcNAc(b1-4)GlcNAc
Method in brief: as §1

[20] = target: Gal(b1-4)GlcNAc(b1-3)Gal(b1-4)GlcNAc(b1-3)Gal(b1-4)GlcNAc(b1-2)[Gal(b1-4)GlcNAc(b1-3)Gal(b1-4)GlcNAc(b1-3)Gal(b1-4)GlcNAc(b1-6)]Man(a1-6)[Gal(b1-4)GlcNAc(b1-3)Gal(b1-4)GlcNAc(b1-3)Gal(b1-4)GlcNAc(b1-2)Man(a1-3)]Man(b1-4)GlcNAc(b1-4)[Fuc(a1-6)]GlcNAc
Method in brief: as §1

[21] = target: Gal(b1-4)GlcNAc(b1-3)Gal(b1-4)GlcNAc(b1-3)Gal(b1-4)GlcNAc(b1-3)Gal(b1-4)GlcNAc(b1-2)Man(a1-3)[Gal(b1-4)GlcNAc(b1-3)Gal(b1-4)GlcNAc(b1-3)Gal(b1-4)GlcNAc(b1-3)Gal(b1-4)GlcNAc(b1-2)Man(a1-6)]Man(b1-4)GlcNAc(b1-4)[Fuc(a1-6)]GlcNAc
Method in brief: as §1

[22] = target: Gal(b1-4)GlcNAc(b1-3)Gal(b1-4)GlcNAc(b1-3)[Gal(b1-4)GlcNAc(b1-3)Gal(b1-4)GlcNAc(b1-6)]GalNAc
Method in brief: as §1

[23] = target: Gal(b1-4)GlcNAc(b1-3)Gal(b1-4)GlcNAc(b1-6)[Gal(b1-3)]GalNAc
Method in brief: as §1

[24] = target: Gal(b1-4)GlcNAc(b1-3)[GlcNAc(b1-6)]Gal(b1-4)GlcNAc
Method in brief: as §1

[25] = target: Gal3S(b1-4)[Fuc(a1-3)]GlcNAc6S
Method in brief: as §1

[26] = target: Gal6P(b1-4)GlcNAc
Method in brief: as §1

[27] = target: GlcA3S(b1-3)Gal(b1-4)GlcNAc(b1-2)Man
Method in brief: as §1

[28] = target: GlcNAc(a1-4)Gal(b1-4)GlcNAc(b1-3)Gal(b1-4)[Fuc(a1-3)]GlcNAc(b1-3)Gal(b1-4)[Fuc(a1-3)]GlcNAc
Method in brief: as §1

[29] = target: GlcNAc(b1-3)Gal(b1-4)GlcNAc(b1-2)[GlcNAc(b1-3)Gal(b1-4)GlcNAc(b1-6)]Man(a1-6)[GlcNAc(b1-3)Gal(b1-4)GlcNAc(b1-2)Man(a1-3)]Man(b1-4)GlcNAc(b1-4)GlcNAc
Method in brief: as §1

[30] = target: GlcNAc(b1-3)Gal(b1-4)GlcNAc(b1-3)Gal(b1-4)GlcNAc
Method in brief: as §1

[31] = target: Fuc(a1-2)Gal(b1-4)GlcNAc(b1-3)Gal(b1-4)GlcNAc(b1-3)Gal(b1-4)GlcNAc
Method in brief: as §1

[32] = target: Fuc(a1-3)[Gal(b1-4)]GlcNAc(b1-4)Gal(b1-4)[Fuc(a1-3)]GlcNAc(b1-4)Gal(b1-4)[Fuc(a1-3)]GlcNAc
Method in brief: as §1

[33] = target: Gal3S(b1-3)GalNAc
Method in brief: as §1

[34] = target: Gal3S4S(b1-4)GlcNAc
Method in brief: as §1

[35] = target: Gal3S6S(b1-4)GlcNAc6S
Method in brief: as §1

[36] = target: Gal6S(b1-4)Glc6S
Method in brief: as §1

[37] = target: GalNAc(b1-3)Gal
Method in brief: as §1

[38] = target: GlcNAc(a1-6)Gal(b1-4)GlcNAc
Method in brief: as §1

[39] = target: GlcNAc(b1-2)Man(a1-3)[GlcNAc(b1-2)Man(a1-6)]Man(b1-4)GlcNAc(b1-4)GlcNAc
Method in brief: as §1

[40] = target: GlcNAc(b1-3)Gal(b1-3)GalNAc
Method in brief: as §1

[41] = target: GlcNAc(b1-4)GlcNAc(b1-4)GlcNAc(b1-4)GlcNAc(b1-4)GlcNAc
Method in brief: as §1

[42] = target: GlcNAc(b1-4)GlcNAc(b1-4)GlcNAc(b1-4)GlcNAc(b1-4)GlcNAc(b1-4)GlcNAc
Method in brief: as §1

[43] = target: Man(a1-2)Man(a1-3)Man
Method in brief: as §1

[44] = target: Man(a1-3)[Man(a1-6)]Man(a1-6)[Man(a1-3)]Man(b1-4)GlcNAc(b1-4)GlcNAc
Method in brief: as §1

[45] = target: Man(a1-6)Man
Method in brief: as §1

[46] = target: Neu5Ac(a2-3)Gal(b1-4)Glc
Method in brief: as §1

[47] = target: Neu5Ac(a2-3)Gal(b1-4)[Fuc(a1-3)]GlcNAc(b1-3)Gal
Method in brief: as §1

[48] = target: Neu5Ac(a2-6)Gal(b1-4)GlcNAc(b1-2)Man(a1-3)[GlcNAc(b1-2)Man(b1-4)GlcNAc(b1-2)Man(a1-6)]Man(b1-4)GlcNAc(b1-4)GlcNAc
Method in brief: as §1

[49] = target: Neu5Ac(a2-6)Gal(b1-4)GlcNAc(b1-2)Man(a1-3)[Neu5Ac(a2-6)Gal(b1-4)GlcNAc(b1-2)Man(a1-6)]Man(b1-4)GlcNAc(b1-4)GlcNAc
Method in brief: as §1

[50] = target: Neu5Gc(a2-3)Gal(b1-4)GlcNAc
Method in brief: as §1

B1: MPA (Maclura pomifera), P18674 (protein)
chain: GVTFDDGAYTGIREINFEYNSETAIGGLRVTYDLNGMPFVAEDHKSFITGFKPVKISLEFPSEYIVEVSGYVGKVEGYTVIRSLTFKTNKQTYGPYGVTNGTPFSLPIENGLIVGFKGSIGYWLDYFSIYLSL
In the case of B1, the “glycan array binding signal (z-score)” value [1] is reported as -0.236, the “glycan array binding signal (z-score)” value [2] is reported as -0.247 and the “glycan array binding signal (z-score)” value [3] is reported as -0.363. For the same binder, the “glycan array binding signal (z-score)” value [4] was -0.227, the “glycan array binding signal (z-score)” value [5] was -0.164 and the “glycan array binding signal (z-score)” value [6] was -0.148. The “glycan array binding signal (z-score)” value [7] was 0.042, the “glycan array binding signal (z-score)” value [8] was -0.119 and the “glycan array binding signal (z-score)” value [9] was -0.079. The “glycan array binding signal (z-score)” value [10] was -0.201, the “glycan array binding signal (z-score)” value [11] was -0.074 and the “glycan array binding signal (z-score)” value [12] was -0.157. The “glycan array binding signal (z-score)” value [13] was -0.363, the “glycan array binding signal (z-score)” value [14] was -0.291 and the “glycan array binding signal (z-score)” value [15] was -0.112. For the same binder, the “glycan array binding signal (z-score)” value [16] was -0.26, the “glycan array binding signal (z-score)” value [17] was -0.046 and the “glycan array binding signal (z-score)” value [18] was 3.21. The “glycan array binding signal (z-score)” value [19] was 8.11, the “glycan array binding signal (z-score)” value [20] was 2.44 and the “glycan array binding signal (z-score)” value [21] was 4.26. The “glycan array binding signal (z-score)” value [22] was 4, the “glycan array binding signal (z-score)” value [23] was 2.93 and the “glycan array binding signal (z-score)” value [24] was -0.172. The “glycan array binding signal (z-score)” value [25] was -0.226, the “glycan array binding signal (z-score)” value [26] was -0.561 and the “glycan array binding signal (z-score)” value [27] was -0.571. The “glycan array binding signal (z-score)” value [28] was -0.148, the “glycan array binding signal (z-score)” value [29] was 5.1 and the “glycan array binding signal (z-score)” value [30] was -0.233.

B2: MD-2 (Homo sapiens) (protein)
chain: MLPFLFFSTLFSSIFTEAQKQYWVCNSSDASISYTYCDKMQYPISINVNPCIELKGSKGLLHIFYIPRRDLKQLYFNLYITVNTMNLPKRKEVICRGSDDDYSFCRALKGETVNTTISFSFKGIKFSKGKYKCVVEAISGSPEEMLFCLEFVILHQPNSN
In the case of B2, the “glycan array binding signal (z-score)” value [31] is reported as 0.156, the “glycan array binding signal (z-score)” value [32] is reported as -0.473 and the “glycan array binding signal (z-score)” value [24] is reported as -0.262. The “glycan array binding signal (z-score)” value [33] was -0.242, the “glycan array binding signal (z-score)” value [34] was 3.89 and the “glycan array binding signal (z-score)” value [35] was 6.6. For the same binder, the “glycan array binding signal (z-score)” value [36] was 6.38, the “glycan array binding signal (z-score)” value [37] was -0.354 and the “glycan array binding signal (z-score)” value [38] was -0.163. For the same binder, the “glycan array binding signal (z-score)” value [39] was -0.316, the “glycan array binding signal (z-score)” value [40] was -0.326 and the “glycan array binding signal (z-score)” value [41] was 4.23. The “glycan array binding signal (z-score)” value [42] was 5.59, the “glycan array binding signal (z-score)” value [43] was -0.386 and the “glycan array binding signal (z-score)” value [44] was 0.116. The “glycan array binding signal (z-score)” value [45] was 0.081, the “glycan array binding signal (z-score)” value [46] was -0.127 and the “glycan array binding signal (z-score)” value [47] was -0.504. The “glycan array binding signal (z-score)” value [48] was -0.331, the “glycan array binding signal (z-score)” value [49] was -0.321 and the “glycan array binding signal (z-score)” value [50] was -0.291.
